Active and inactive are the calls of the source.
Experiments:
[1] = test system: Human papillomavirus type 1a protein E7 (residues 44-93); assay: HPV1a E7 fragment binders on microarrays, primary screen, biochemical, small-molecule microarray, residues 44-93, 635 nm fluorescence (AID 1108); conditions: small-molecule microarray binding, fluorescence 635 nm; higher = more signal;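 note: E7 fragment applied at 1 µg/mL in TBST for 1 h at 4 C; score combines spot fluorescence with its signal to noise ratio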
[2] = modulators of HCV replicon luciferase signal, primary screen, HCV replication inhibitor project, Huh7 cells, luciferase reporter (AID 1109); conditions: 48 h, higher = more signal;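 note: huh7 hepatoma cells harbouring a luciferase neomycin HCV replicon reporter; luciferase luminescence as measure of HCV replicon replication; test concentration not given here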
[3] = biological target: Left-right determination factor 2 (Homo sapiens) (UniProt O00292); assay: LEFTY2 binders on small-molecule microarrays, primary screen, biochemical, small-molecule microarray, 635 nm fluorescence scan (AID 1110); conditions: LEFTY2 binding, higher = more signal
[4] = biological target: Calmodulin-1 (Homo sapiens) (UniProt P0DP23); assay: CALM1 binders on microarrays, EGTA buffer, profiling panel, biochemical, small-molecule microarray, Cy5-labelled CALM1 (AID 1111); conditions: Cy5-CALM1 binding fluorescence, higher = more signal;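 note: labelled calmodulin applied in Tris saline Tween buffer holding calcium plus EGTA and DTT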
[5] = biological target: Calmodulin-1 (Homo sapiens) (UniProt P0DP23); assay: calcium-bound CALM1 binders on microarrays, profiling panel, artefact control for SMM control-protein annotation, biochemical, small-molecule microarray, Cy5-labelled CALM1, plus calcium (AID 1112); conditions: Cy5-CALM1 binding fluorescence, higher = more signal;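 note: score merges spot fluorescence with signal to noise from triplicate slides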
[6] = small-molecule microarray binders of probe aWnt5a, primary screen, biochemical, biotinylated probe, 635/667 nm fluorescence (AID 1113); conditions: higher = more signal;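 note: score merges 667 nm fluorescence intensity with signal-to-noise per printed feature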
[7] = small-molecule microarray binders of probe aShh, primary screen, biochemical, biotinylated probe, 635/667 nm fluorescence (AID 1114); conditions: higher = more signal;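 note: probe is biotin-labelled aShh protein from a stem cell growth factor screen; measures binding of labelled protein to compounds printed on the slide; score merges feature fluorescence at 667 nm with signal-to-noise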
[8] = small-molecule microarray binders of probe aNog, primary screen, biochemical, biotinylated probe, 635/667 nm fluorescence (AID 1115); conditions: higher = more signal;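 note: probe is biotinylated aNog protein used at 0.15 µg/mL for 1 h at 4 C; z-score combines 667 nm fluorescence of each spot with its signal to noise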
[9] = biological target: Torsin-1A-interacting protein 1 (Homo sapiens) (UniProt Q5JTV8); assay: LAP1 binders from COS7 cell lysate, primary screen, small-molecule microarray, 635/667 nm fluorescence (AID 1116); conditions: COS7-hLAP1 lysate binding, 635 nm fluorescence, higher = more signal
[10] = biological target: Alpha-bungarotoxin (Bungarus multicinctus) (UniProt P60615); assay: alpha-bungarotoxin binders on microarray, profiling panel, artefact control for SMM control protein annotation, biochemical, small-molecule microarray, Alexa647 label, 635/667 nm fluorescence (AID 1117); conditions: alpha-BTX-A647 binding fluorescence, higher = more signal
Albumin (Bos taurus) = Albumin (Bos taurus) (UniProt P02769); assay: bovine serum albumin binders on microarray, profiling panel, artefact control for SMM control protein annotation, biochemical, small-molecule microarray, Alexa647 label, 635/667 nm fluorescence (AID 1118); conditions: BSA-A647 binding, fluorescence 635 nm, higher = more signal;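 note: score merges 667 nm emission intensity and signal-to-noise per printed compound spot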
[11] = small-molecule microarray binders of probe aXIP, primary screen, biochemical, NeuroSMM set, 635/667 nm fluorescence (AID 1119); conditions: higher = more signal, called active from +8 up or from −8 down;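 note: probe is the protein aXip251-270 applied at 1 µg/mL to compound-printed slides; binding of probe to printed compounds measured as 667 nm fluorescence plus signal to noise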
[12] = small-molecule binders of probe aNOTCH3, primary screen, biochemical, small-molecule microarray, 635/667 nm fluorescence (AID 1120); conditions: higher = more signal;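 note: probe is a biotin-tagged antibody raised against NOTCH3 rather than NOTCH3 protein; score merges spot fluorescence near 667 nm with spot signal to noise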
[13] = small-molecule binders of probe aNOTCH2, primary screen, biochemical, small-molecule microarray, 635/667 nm fluorescence (AID 1121); conditions: higher = more signal;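 note: score merges feature fluorescence read at 667 nm with its signal to noise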
[14] = biological target: Carbonic anhydrase 2 (Homo sapiens) (UniProt P00918); assay: CAII small-molecule binders, profiling panel, biochemical, small-molecule microarray, Alexa647-labelled CAII (AID 1122); conditions: CAII-A647 binding fluorescence, higher = more signal
[15] = COS7 lysate on small-molecule microarray, probe aHis, 635 nm (AID 1123); conditions: COS7 cell lysate, fluorescence, higher = more signal;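 note: z-score combines 667nm fluorescence intensity with signal-to-noise per printed compound spot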
[16] = compound binding in COS7 lysate, probe aLAP1, primary screen, cell lysate, small-molecule microarray (AID 1124); conditions: probe aLAP1, fluorescence, higher = more signal;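 note: lysate comes from COS7 cells expressing LAP1 and is applied at 0.3 µg/mL; score merges spot fluorescence near 667 nm with signal-to-noise over triplicate slides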
Sam68 (KHDRBS1) = assay: Sam68 small-molecule binders, primary screen, biochemical, small-molecule microarray, 635 nm fluorescence (AID 1125); conditions: small-molecule microarray binding, higher = more signal;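 note: score merges 667 nm channel intensity with signal to noise over triplicate slides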
[17] = test system: Chordin-like protein 2 (CHRDL2); assay: CHRDL2 small-molecule binders, primary screen, biochemical, small-molecule microarray, 635 nm fluorescence (AID 1126); conditions: small-molecule microarray binding, fluorescence 635 nm; higher = more signal;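 note: printed compound slides probed with Chrdl2 protein at 4 µg/mL for 1 h at 4 C; score merges 667 nm emission intensity with signal to noise over three replicate slides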
[18] = biological target: Concanavalin-A (Canavalia ensiformis) (UniProt P02866); assay: ConA small-molecule binders, primary screen, artefact control for SMM control protein annotation, biochemical, small-molecule microarray, Alexa647 label, 635 nm (AID 1127); conditions: ConA-A647 binding fluorescence, higher = more signal;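 note: z combines 667 nm emission intensity with signal-to-noise across three replicate slides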
Chain of Concanavalin-A (Canavalia ensiformis) (P02866 whole entry, looked up): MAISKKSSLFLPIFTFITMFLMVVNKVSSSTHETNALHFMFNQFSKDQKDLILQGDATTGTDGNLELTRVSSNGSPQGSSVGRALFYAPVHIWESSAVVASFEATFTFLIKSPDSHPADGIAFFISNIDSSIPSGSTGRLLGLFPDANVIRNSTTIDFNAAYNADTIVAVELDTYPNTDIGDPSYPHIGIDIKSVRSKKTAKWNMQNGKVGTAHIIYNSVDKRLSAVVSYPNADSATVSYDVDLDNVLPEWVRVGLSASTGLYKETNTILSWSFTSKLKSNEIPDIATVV

Chain of Alpha-bungarotoxin (Bungarus multicinctus) (P60615 whole entry, looked up): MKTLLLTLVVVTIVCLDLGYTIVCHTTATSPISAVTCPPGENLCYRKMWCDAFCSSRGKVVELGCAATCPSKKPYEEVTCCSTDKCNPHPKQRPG
Chain of Torsin-1A-interacting protein 1 (Homo sapiens) (Q5JTV8 whole entry, looked up): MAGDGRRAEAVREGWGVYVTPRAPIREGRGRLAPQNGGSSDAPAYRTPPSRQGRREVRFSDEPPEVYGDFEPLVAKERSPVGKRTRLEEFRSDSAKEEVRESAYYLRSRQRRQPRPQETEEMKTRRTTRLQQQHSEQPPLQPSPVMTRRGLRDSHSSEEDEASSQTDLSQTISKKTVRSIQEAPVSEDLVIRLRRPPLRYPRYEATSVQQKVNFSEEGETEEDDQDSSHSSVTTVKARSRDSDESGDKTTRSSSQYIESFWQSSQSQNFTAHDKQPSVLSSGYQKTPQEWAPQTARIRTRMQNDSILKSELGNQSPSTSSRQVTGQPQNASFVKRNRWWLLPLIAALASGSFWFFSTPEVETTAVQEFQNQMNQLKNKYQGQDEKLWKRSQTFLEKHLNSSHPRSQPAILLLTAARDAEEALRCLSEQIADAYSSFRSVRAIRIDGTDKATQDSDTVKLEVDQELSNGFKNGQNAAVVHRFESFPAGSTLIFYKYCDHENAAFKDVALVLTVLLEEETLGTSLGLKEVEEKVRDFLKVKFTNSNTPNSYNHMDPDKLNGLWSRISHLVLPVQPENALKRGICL
Chain of Albumin (Bos taurus) (P02769 whole entry, looked up): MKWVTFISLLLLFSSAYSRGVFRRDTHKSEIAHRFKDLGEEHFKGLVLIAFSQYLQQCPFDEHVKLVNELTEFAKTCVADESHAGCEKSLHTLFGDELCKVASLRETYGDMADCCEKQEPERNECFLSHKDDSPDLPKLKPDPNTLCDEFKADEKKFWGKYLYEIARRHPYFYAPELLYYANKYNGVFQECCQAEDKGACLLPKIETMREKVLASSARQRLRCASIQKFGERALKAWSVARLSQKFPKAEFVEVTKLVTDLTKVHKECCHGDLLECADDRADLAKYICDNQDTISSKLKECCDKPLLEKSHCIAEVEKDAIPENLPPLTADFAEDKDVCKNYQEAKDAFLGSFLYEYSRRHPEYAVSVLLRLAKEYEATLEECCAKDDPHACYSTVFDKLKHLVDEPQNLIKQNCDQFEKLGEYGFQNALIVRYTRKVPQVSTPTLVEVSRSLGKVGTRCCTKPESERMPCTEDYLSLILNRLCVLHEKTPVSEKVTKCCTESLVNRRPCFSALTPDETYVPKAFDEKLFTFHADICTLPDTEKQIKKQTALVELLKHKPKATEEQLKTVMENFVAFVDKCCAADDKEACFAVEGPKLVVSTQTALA
Chain of Left-right determination factor 2 (Homo sapiens) (O00292 whole entry, looked up): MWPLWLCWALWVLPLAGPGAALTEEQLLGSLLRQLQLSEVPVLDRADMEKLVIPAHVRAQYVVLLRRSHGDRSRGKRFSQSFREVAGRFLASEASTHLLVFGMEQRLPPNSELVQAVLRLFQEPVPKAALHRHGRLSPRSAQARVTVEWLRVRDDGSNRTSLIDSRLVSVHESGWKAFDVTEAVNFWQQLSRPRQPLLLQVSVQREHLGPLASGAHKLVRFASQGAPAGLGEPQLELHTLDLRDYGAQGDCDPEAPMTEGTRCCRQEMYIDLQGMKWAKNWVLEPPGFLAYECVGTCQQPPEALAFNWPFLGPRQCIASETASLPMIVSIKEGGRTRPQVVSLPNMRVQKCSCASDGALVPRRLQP

Structure (SMILES)	composite z-score [1]	z-score [2]	composite z-score [3]	composite z-score [4]	composite z-score [5]	composite z-score [6]	composite z-score [7]	composite z-score [8]	composite z-score [9]	composite z-score [10]	composite z-score (Albumin (Bos taurus))	composite Z-score [11]	composite z-score [12]	composite z-score [13]	composite z-score [14]	composite z-score [15]	composite z-score [16]	composite z-score (Sam68 (KHDRBS1))	composite z-score [17]	composite z-score [18]
COc1ccc(C(O)C2C=CC3C(=O)N(C)C(=O)C3N2N(c2ccccc2)c2ccccc2)cc1 (stereo not given)	-1.14	-0.336	-0.302	0.531	0.625	0.0102	-0.0843	0.83	0.74	0.844	0.86	0.828 (inactive)	0.016	-0.0657	0.728	1.49	0.0978	0.731	0.0617	0.632
COC(=O)[C@@]1(Cc2ccc(F)cc2)[C@H]2c3cc(C(=O)N4CCCC4)n(Cc4ccccn4)c3C[C@H]2CN1C(=O)c1ccccc1	1.42	-1.73	-0.649	1.36	0.652	0.139	0.704	0.874	1.33	0.23	0.0228	-0.104 (inactive)	0.547	0.417	0.482	2.95	0.382	1.17	-0.22	0.627
CC1CC/C=C\[C@H]2OC34C=CCN(CCN5CCOCC5)C(=O)[C@H]3N(CCCO)C(=O)[C@@H]4C2C(=O)O1 (stereo not given in full)	-0.591	-0.945	-0.573	-0.589	-0.565	-0.192	-0.214	0.144	-0.181	-1.02	-1.3	0.0485 (inactive)	-0.068	-0.164	0.91	-0.531	0.305	0.0414	-0.727	-0.187
C=CCN1C(=O)[C@]2(O[C@H](CCn3cc([C@H](O)c4ccccc4)nn3)[C@@H]([Si](C)(C)c3ccc(OC)cc3)[C@@H]2C)c2cc(NC(=O)c3ccc(OC)cc3)ccc21	1.15	-4.74	0.5	-0.0632	-0.564	-0.0748	-0.221	-0.124	0.725	0.464	0.55	0.24 (inactive)	-0.0362	-0.135	0.015	1.02	-0.182	0.867	0.334	0.543
C=CCN1C(=O)[C@@]2(O[C@@H](CCn3cc([C@H](O)c4ccccc4)nn3)[C@H]([Si](C)(C)c3ccc(OC)cc3)[C@H]2C)c2cc(N3C(=O)c4cccc5cccc3c45)ccc21	-0.18	-3.74	-0.898	0.178	0.872	-0.178	-0.138	0.205	-0.236	-0.0541	0.0345	-0.212 (inactive)	-0.272	-0.223	0.106	0.436	0.0703	-0.233	-1.02	0.341
COCCCNC(=O)[C@@]1(Sc2ccc(C)cc2)CC(=O)N(Cc2ccccc2C(F)(F)F)[C@@H]1c1ccc(CO)cc1I	-0.779	-0.817	-1.47	-0.376	1.04	-0.139	-0.0769	0.595	-0.181	-1.2	0.474	-1.08 (inactive)	-0.402	-0.121	0.175	1.08	0.295	0.188	-1.51	-0.89
C=CCC(OC(C)=O)[C@@H]1[C@@H](N(Cc2cccc3ccccc23)C(=O)Cc2ccc(OC)cc2)c2cc(OCCCO)ccc2N1C(=O)c1ccc2ccccc2c1 (stereo not given in full)	0.233	-0.922	0.139	0.468	-0.385	-0.0398	0.138	-0.23	0.119	0.337	0.226	-0.0662 (inactive)	0.0232	-0.143	0.331	0.481	-0.0588	-0.278	0.0839	0.0699
[N-]=[N+]=Nc1ccccc1C[C@]1(C(=O)N2CCOCC2)N=C(c2ccc(OCCCO)cc2)O[C@H]1c1ccccc1N=[N+]=[N-]	1.29	-2.23	1.22	1.5	-0.388	0.145	0.275	-0.626	1.9	1.84	0.832	0.317 (inactive)	0.472	-0.14	0.648	3.09	0.654	1.28	0.86	1.15
O=C1C[C@@](C(=O)NC2CC2)(c2ccc([N+](=O)[O-])cc2)[C@@H](c2ccc(CO)cc2)N1C1CCCCC1	1.44	-2.02	0.257	0.522	0.435	-0.1	0.149	-0.292	1.43	0.538	0.535	0.002 (inactive)	0.11	-0.0995	0.512	2.7	0.0901	1.28	0.43	0.704
O=C(NCCN1CCOCC1)[C@@H]1c2ccccc2C(=O)N(Cc2ccccc2C(F)(F)F)[C@H]1c1ccc(CO)cc1	1.01	-0.513	-1.45	-0.804	-0.56	-0.145	-0.73	0.0703	-0.851	-0.755	0.0089	-0.141 (inactive)	-0.425	-0.108	0.341	-0.0272	2.49	1.29	-0.93	0.0882
COc1ccc(C(=O)Nc2ccc(CN3C(=O)[C@@]4(O[C@@H](CCn5cc(CCO)nn5)[C@H]([Si](C)(C)c5ccc(OC)cc5)[C@H]4C)c4ccccc43)cc2)cc1	1.33	-5.11	0.904	-0.0429	-0.668	0.0433	-0.0146	0.0117	1.09	0.829	0.264	0.32 (inactive)	0.0276	-0.0895	0.348	0.822	0.116	1.32	0.919	1.09

Reference: PubChem BioAssay
